Five compounds from PubChem BioAssay AID720536 (National Center for Advancing Translational Sciences (NCATS), 2013) can be followed below.

Screen size: about 1,600 compounds; about 650 (41%) were called active. Another 39% or so got no clear call; they are omitted. So high a share suggests a set chosen from earlier hits. This excerpt belongs to a sample that is enriched for actives. A number with no mark means an inactive call. Calls come from the whole dose curve; as a rule, active = well fitted inhibition curve with a large enough effect; inconclusive = small, poorly fitted or top-dose-only effect; inactive = no such curve, though single readings can be large or run the other way.
Potency is the fitted concentration of half-maximal effect.

The nature of the test: qHTS for Inhibitors of TGF-b: CCL64 Cells Orthogonal Assay for Cherry Picks. Note: nearly all actives have a fitted effect of over 65% in size. As to conditions: CCL64 CAGA-GFP reporter, TGF-b stimulated, GFP fluorescence, 18 h; series mostly up to 46.1 µM; activity, negative = inhibition: at the top concentration. The source says:
TGF-b is a main component in the TGF-b signaling pathway which plays diverse roles in cellular and development pathways. TGF-b is the mediated by the transcription factors Smads. Although the Smad-dependent pathway is the primary canonical TGF-b signaling node, TGF-b1 can also activate alternative signaling pathways, including those involving MAPK (ERK, JNK and p38). This interaction may mediate or enhance Smad-dependent responses, or can exert Smad-independent effects. The complexity of this signaling cascade allows the TGF-b superfamily to perform unique, overlapping or redundant functions. We believe that targeting the TGF-beta pathway at the Smad-transcription factor level may eliminate the consequences of disrupting the entire pathway and offer specificity without affecting other signaling pathways. Smad3 is the primary transducer of TGF-b's signals and Smad3 regulates many functions attributed to TGF-b signaling. We hypothesize that Smad3 inhibitors will selectively eliminate Smad3-specific TGF-beta signals without undesired off-target effects. We aim to identify Smad3-small molecule antagonists using a quantitative high throughput screening (qHTS) approach. A high-throughput assay was developed to screen the NIH Molecular Libraries Small Molecule Repository (MLSMR). This is a cell based assay, where TGF-b is tagged with GFP. This orthogonal assay was run using CCL64 cells (as opposed to HepG2); activity was desired in this assay as this indicated the hits identified from the screen are not a cell-based artifact. MH087449NIH Chemical Genomics Center [NCGC] NIH Molecular Libraries Probe Centers Network [MLPCN] MLPCN Grant: MH087449 Assay Submitter (PI): Sushil Rane, National Institute of Diabetes and Kidney Diseases
Suspensions of trypsinized CCL64 CAGA-GFP cells were dispensed into white, tissue culture-treated, solid 1536-well plates at 5uL/well (1000 cells/well final concentration) in DMEM medium supplemented with 1% FBS. Plates were incubated at 37 degrees C for 2 hours, after which 23 nL of compounds or DMSO were delivered to each well using a pin tool. One uL of recombinant TGF-beta in DMEM (1% FBS) was then dispensed (500 pg/mL final concentration), and plates were incubated at 37 degrees C for 18 hours. The plates were measured on an Acumen eX3 Explorer plate reader for GFP fluorescence (ex488/em500-530). GFP values were calculated by determining the mean GFP fluorescence of individual cells, and compiling these values for each well to determine a total well GFP signal. The %Activity was determined from the corrected fluorescence values. A titration of the known TGF-B inhibitor SB431542 was included to monitor plate performance, while unstimulated […] (-TGF-B) control wells were used to normalize %Activity of identified inhibitors; unstimulated wells corresponded to 100%Activity (full inhibition), while stimulated cell controls (+DMSO) were used to normalize 0%Activity (no inhibition). Concentration-response curves were fitted to the signals arising from the resulting fluorescence. The concentration-effect curves were then classified based on curve quality (r2), response magnitude and degree of measured activity, and compounds were subsequently categorized based on their curve class.
On the technique in general: qHTS replaces the single test concentration by a dilution series.
Turning to `CCC(C)(O)C(=O)OC1C(=O)OC2CC3C(C)=CC(=O)C(O)C3(C)C3C4(O)OCC23C1C(C)C4O` (stereo not given), the Potency was 0.231 µM (active).

As for `COC(=O)C1=C(c2cc3ccccc3o2)C[C@@H]2CC[C@H]1N2C(=O)NC1CCCCC1`, the Potency is 14.6 µM (active).

As for `O=c1c2ccccc2nc(/C=C/c2ccc(F)cc2)n1-c1ccccc1O`, the Potency is 18.4 µM (active).

For `CC[C@H]1CN2CCc3cc(OC)c(OC)cc3[C@@H]2C[C@@H]1C[C@H]1NCCc2cc(OC)c(OC)cc21`, the Potency was 0.116 µM (active).

Turning to `O=Cc1cn(Cc2ccc(F)cc2Cl)c2ccccc12`, the “activity, negative = inhibition” value was 1.08%.
